Screening data (PubChem)
NIH3T3 tox: kills NIH 3T3 cells | Potency, µM (top dose mostly 96.7 µM), for the others: at the top dose activity change, negative = cytotoxicity, hits mostly inhibitors | NIH 3T3 viability, CellTiter-Glo ATP luminescence, 48-72 h | 94,000 tested, 4.3% active; also: nearly all actives have a fitted effect of over 55% in size
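Luminescent ATP readout (CellTiter-Glo, 10 min RT) after 48 or 72 hr compound exposure of NIH 3T3 cells seeded at 400 cells/well in 1536-well format; quantitative HTS.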
NPR1 antag: blocks ANP-stimulated signaling of human Npr1 receptor | P16066 | HEK293 hNpr1 GloSensor cGMP, ANP-stimulated luminescence | Potency, µM (highest dose often 46.3 µM), without a hit: top-dose activity change, negative = inhibition, most hits filed as inhibitors | 76,000 tested, 1.6% active; calls by dose curve; also: nearly all actives have a fitted effect of over 60% in size
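HEK293 cells stably expressing human Npr1 and cGMP GloSensor pGS-40F, loaded 2 h with 2% GloSensor reagent, given compound 30 min at room temperature. Luminescence read before and 20 min after 0.1 nM hNppA.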
SNCA viab count: reduces viability of HEK-293 SNCA reporter cells; HEK-293-SNCA-luc viability, GF-AFC fluorescence, 24 h; Potency, µM (highest dose often 57.1 µM), for the others: top-dose activity change, negative = cytotoxicity, hits mostly cytotoxic; 150,000 tested, 0.12% active; AID 1671193;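 also: 0% = DMSO-treated cells and -100% = medium-only wells without cells; nearly all actives have a fitted effect of over 30% in size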
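HEK-293-SNCA-luc cells (1500/well) plated 24 h, then exposed 24 h to a dilution series; GF-AFC added 30 min at 37C, fluorescence 405/540 nm; normalised to medium-only and DMSO wells, Hill fit.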
SNCA expr inhib: inhibitors of alpha-synuclein (SNCA) gene expression. HEK-293 SNCA-luciferase knock-in, luminescence, 24 h. Potency, µM (series often up to 57.2 µM), for inactives: at the top dose activity change, negative = inhibition, hits mostly inhibitors. 140,000 tested, 0.17% active;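 also: plate controls were DMSO cells for no effect and cell-free wells for full effect; nearly all actives have a fitted effect of over 45% in size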
Luciferase inh: inhibitors of firefly (Photinus pyralis) luciferase. purified P. pyralis luciferase, luminescence, biochemical. Potency, µM (titrated, usually from 115 µM), actives largely listed as inhibitors. P08659. 76,000 tested, 2.5% active; also: nearly all actives have a fitted effect of over 65% in size
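Biochemical qHTS: compound (6-point titration) added to 10uM D-luciferin plus 10uM ATP in Tris acetate pH 7.5 buffer with Mg, Tween-20 and BSA, then purified enzyme at 10nM; light output imaged.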
HEK293 tox: kills HEK 293 cells | HEK 293 viability, ATP luminescence (CellTiter-Glo), 48-72 h | Potency, µM (titrated, usually from 115 µM), for inactives: at the highest dose activity change, negative = cytotoxicity, actives largely listed as inhibitors | 94,000 tested, 6.6% active; also: nearly all actives have a fitted effect of over 60% in size
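qHTS cytotoxicity; HEK 293, 250 cells/well; compound pinned; 48 or 72 hr, 37 degree Celsius, 5% CO2, 95% humidity; CellTiter-Glo, 10 min RT; luminescence (ATP).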
Active calls of the source: *; i = inactive; ? = inconclusive; . = not tested or not shown; [ ] = remark or other dose. Hits are enriched below; roughly 7.2% of the tested compounds scored in any of these assays. Unless noted, calls follow the shape of the dose curve; as a rule, active = well fitted curve in the direction sought with a large enough effect; inconclusive = small, poorly fitted or top-dose-only effect, or another doubt; inactive = no such curve, though single readings can be large; an effect the other way counts as inactive or inconclusive. Unless noted, % is scaled to controls: 0 for no effect and ±100 for the full control effect; potency is read from the fitted curve at half-maximal effect.

SMILES	NIH3T3 tox	NPR1 antag	SNCA viab count	SNCA expr inhib	Luciferase inh	HEK293 tox
COc1ccc(-c2ccnc(-c3nnc(C)n3C(C)C)c2)cc1OC	100µM*	2%[70.6 µM]	2%[87.6 µM]	-1%[87.6 µM]	i	-11%[172 µM]
COCC1CN(C2CCC2)CC12CCN(C(=O)C1(c3ccccc3)CC1)CC2 (stereo unspecified)	?	-27%	-4%	-36%	i	32µM*
COC(=O)[C@@H]1Cc2ncn(Cc3ccccc3)c2CN1C(=O)C1CCCCC1	?	-12%[70.6 µM]	-11%[87.6 µM]	-22%[87.6 µM]	i	?
Cc1nc(C)c(C(=O)N2CC[C@H](CO)[C@H](NC(=O)C3CC3)C2)s1	-20%	2%	3%[12.5 µM]	74%	?	-23%
O=C(c1ccc(C(F)(F)F)cc1)N1CCCC2(CC(c3cccnc3)=NO2)C1 (stereo unspecified)	-24%	.	-1%	-3%	.	-32%
O=C(CN1C(=O)NC2(CCOCC2)C1=O)Nc1cccc(F)c1	-1%	-4%	-4%	243%	?	3%
O=c1oc2ccccc2cc1-c1cn2cc(Cc3ccc(Cl)cc3)sc2n1	.	.	-1%	31%	.	.
Cn1nccc1CN1CCC2(COc3ccccc3C(=O)N2)C1 (stereo unspecified)	?	7%[70.6 µM]	2%[87.6 µM]	-11%[87.6 µM]	i	89µM*
O=C(NCc1ccc(F)cc1)c1nc2cccnc2n(C2CC2)c1=O	-28%	.	-6%	-19%	.	-4%
COc1cccc(-c2cc3c(=O)n(CCNC(=O)COc4cccc(C)c4)ccn3n2)c1	?	?	-13%	90%	22µM*	?
COc1ccccc1N1CCCc2ncc(C(=O)N(C)Cc3ccccc3)cc21	?	3%[70.6 µM]	-2%[87.6 µM]	-13%[87.6 µM]	i	100µM*
COc1ccc(-n2c(=O)c(C(=O)NCc3cccc(OC)c3)nc3cccnc32)cc1	?	.	-19%	-19%	.	?
CN(Cc1cc(C[C@@H]2C[C@H](NC(=O)C(C)(C)C)C2(C)C)no1)c1ccccc1	?	?	-5%[87.6 µM]	-16%[87.6 µM]	i	89µM*
COc1ccc(-c2cc(N3CCCC(NC(=O)c4ccc(C)s4)C3)n[nH]2)cc1 (stereo unspecified)	?	-14%	-10%	50%	28µM*	?
Cc1ccc(Nc2ccnc(N3CCN(C(=O)c4ccccc4C)CC3)n2)cc1	35µM*	.	5%	-8%	.	40µM*
COc1cc(Br)c(Nc2nc(-c3c(C)nc4ncccn34)cs2)c(Br)c1	.	.	6µM*	.	.	.
Cn1cnc(S(=O)(=O)N2CC[C@@H]3COCCN(Cc4ccccc4)[C@@H]3C2)c1	3%	0%	22%	-17%	i	-18%
CC(C)C[C@@H](C=O)NC(=O)[C@H](CC(C)C)NC(=O)[C@H](CC(C)C)NC(=O)OCc1ccccc1	.	.	?	0.61µM*	.	.
COc1cccc2c1OCC(CNC(=O)c1ccccc1N1CCCC1)C2 (stereo unspecified)	2%	3%	6%	25%	i	89µM*
CC1(COCC2CC2)COc2ccc(C(=O)Nc3ccc(Cl)cc3)cc2N1 (stereo unspecified)	35µM*	?	-26%[87.6 µM]	19%[87.6 µM]	i	28µM*
O=c1n(-c2ccncc2)nc2n1CCN(Cc1ccc(OC(F)(F)F)cc1)C2	?	?	0%	?	i	22µM*
CC(=O)N1CCCN(Cc2nnc(C(=O)N3CCC[C@@H]3c3cccc(F)c3)n2-c2cccnc2)CC1	22µM*	-1%	3%	-32%	i	35µM*
CN1C[C@@H](NC(=O)c2ccccn2)C[C@H]1c1nc(-c2ccc(OC(F)(F)F)cc2)no1	?	-25%[70.6 µM]	1%[87.6 µM]	5%[87.6 µM]	i	79µM*
O=C1c2c(nc(COc3cccc(F)c3)n2Cc2ccccc2)NCCN1CCOc1ccccc1	35µM*	-26%	-4%	-14%	i	?
CN(C)C(C(=O)NCc1cc(F)c(F)c(F)c1F)c1cccc(F)c1 (stereo unspecified)	2%	1%	-8%	18%	i	4%
SMILES	NIH3T3 tox	NPR1 antag	SNCA viab count	SNCA expr inhib	Luciferase inh	HEK293 tox
CC(=O)N1CCN(C(=O)c2nc3sccn3c2-c2ccc(C(F)(F)F)cc2)CC1	-18%	.	13%	?	.	i
Cc1noc(C)c1-c1cc2cc(CN(C)C)oc2c(Nc2cccnc2)n1	25µM*	-1%[70.6 µM]	-1%[87.6 µM]	38%[87.6 µM]	i	71µM*
CCc1ccc(C(=O)Nc2cc(CN3CCN(C)CC3)cc(C(F)(F)F)c2)cc1C#Cc1cnc2ccnn2c1	.	.	?	24µM*	.	.
COc1ccc(OC)c(CN2CCNc3cc(-c4ccccc4)ncc3C2)c1	?	-6%[70.6 µM]	?	12%[87.6 µM]	40µM*	112µM*
CN(Cc1ccccc1)C(=O)CN1C(=O)COc2ccc(C(=O)COc3cccc(F)c3)cc21	-20%	1%	-26%	-6%	i	?
COc1cccc(CN2CCC3(Cc4ccccc4CNC3=O)C2)c1 (stereo unspecified)	-24%	.	-8%	6%	.	?
COCCN1CCCC2(CCN(C(=O)c3oc4cc(C)ccc4c3C)C2)C1=O (stereo unspecified)	-22%	2%	-11%	41%	i	?
Cc1nsc(NC(=O)N2CCC(C(C)O)CC2)n1 (stereo unspecified)	-4%	1%	0%	193%	?	-4%
COc1cc(NC(=O)c2cc3n(n2)CC(c2ccc(Cl)cc2)OC3)cc(OC)c1OC (stereo unspecified)	?	-22%	-8%	?	i	45µM*
COc1ccc(CNC(=O)C(=O)Nc2ccccc2OC)cc1	.	.	-11%	35%	.	.
COc1ccc(C(=O)NCC2Cn3cccc3C(=O)N2C)cc1OC (stereo unspecified)	1%	-1%	-4%	7%	i	-25%
Cc1ccc(C(=O)N2CCC3(CC2)NCCc2c3[nH]c3ccccc23)cn1	-20%	2%	-12%[12.5 µM]	-26%	i	-14%
CC(C)C[C@@H]1N[C@H](C(=O)NC2CCCC2)Cc2cn(Cc3nccn3C)c3cccc1c23	89µM*	-1%[70.6 µM]	?	?	i	40µM*
CC(=O)N1CCN(c2ccnc(-c3nnc(C)n3C3CCCCC3)c2)CC1	?	-1%[70.6 µM]	7%[87.6 µM]	-1%[87.6 µM]	i	-25%[172 µM]
Cc1cc(-c2nc3ncccc3[nH]2)c(C)[nH]1	?	-1%[70.6 µM]	-3%[87.6 µM]	151%[87.6 µM]	40µM*	?
